In PubChem BioAssay:
Calls of active or inactive are those of the source. Unless noted, how the calls were made is not given here.

Assays:
[1] = A549 cell viability effects, profiling panel, calcein-AM fluorescence, 48 h, basal (AID 1162); conditions: higher = more signal; further: test concentration not given here
[2] = adipocyte viability effects, profiling panel, cell-based, 3T3-L1 adipocytes, calcein-AM fluorescence, 48 h, basal (AID 1163); conditions: 3T3-L1 adipocytes viability, higher = more signal; further: test concentration not given here
[3] = HepG2 cell viability effects, profiling panel, calcein-AM fluorescence, 48 h, basal (AID 1164); conditions: higher = more signal; further: test concentration not given here
[4] = MM1S cell viability effects, profiling panel, calcein-AM fluorescence, 48 h, basal (AID 1165); conditions: higher = more signal;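 further: viability of MM1S multiple myeloma cells under basal unstimulated conditions; test concentration not given here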
[5] = basal RPMI8226 viability, no added stimulus, profiling panel, cell-based, calcein-AM fluorescence, 48 h, PK04 Diversity Set (AID 1166); conditions: RPMI8226 myeloma viability, higher = more signal;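 further: cells grown under basal conditions without added stimulus; test concentration not given here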
[6] = basal HepG2 mitochondrial membrane potential changes, profiling panel, cell-based, JC-1 fluorescence, 24 h, 100 nL compound (AID 1167); conditions: higher = more signal; further: test concentration not given here
[7] = basal 3T3-L1 adipocyte mitochondrial potential changes, profiling panel, cell-based, JC-1 fluorescence, 3T3-L1 adipocytes, 24 h, 100 nL compound (AID 1168); conditions: JC-1 mitochondrial fluorescence, higher = more signal, called active from +8 up or from −8 down; further: test concentration not given here
[8] = basal RPMI8226 mitochondrial membrane potential changes, profiling panel, cell-based, JC-1 fluorescence, 24 h, 100 nL compound (AID 1169); conditions: RPMI8226 myeloma, JC-1 mitochondrial potential fluorescence, higher = more signal; further: test concentration not given here
[9] = basal MM1S mitochondrial membrane potential changes, profiling panel, cell-based, JC-1 fluorescence, 24 h, 100 nL compound (AID 1170); conditions: higher = more signal; further: test concentration not given here
[10] = A549 lung cancer cell viability effects, profiling panel, resazurin fluorescence, 24 h, PK04 Diversity Set (AID 1171); conditions: higher = more signal, called active from +8 up or from −8 down; further: test concentration not given here
[11] = HepG2 liver cancer cell viability effects, profiling panel, resazurin fluorescence, 24 h, PK04 Diversity Set (AID 1172); conditions: higher = more signal; further: test concentration not given here
[12] = basal S. cerevisiae growth modulation, no modifier, primary screen, OD600, strain BY4716, 24 h, basal condition (AID 1173); conditions: OD600, 24 h, higher = more signal, called active from +8 up or from −8 down
[13] = MM1S myeloma cell viability, profiling panel, resazurin fluorescence, basal, 24 h, PK04 Diversity Set (AID 1174); conditions: higher = more signal, called active from +8 up or from −8 down;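 further: MM1S multiple myeloma cell line; test concentration not given here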
[14] = biological target: Dihydroorotate dehydrogenase (quinone), mitochondrial (Plasmodium falciparum (isolate 3D7)) (UniProt Q08210); test: PfDHODH enzyme inhibitors, primary screen, biochemical, C-terminal His tag, absorbance 600 nm (AID 1175); conditions: DCIP absorbance 600 nm, higher = more signal, called active from +8 up or from −8 down;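 further: recombinant parasite enzyme with a five histidine tag at its C terminus; test concentration not given here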
Chain of Dihydroorotate dehydrogenase (quinone), mitochondrial (Plasmodium falciparum (isolate 3D7)) (Q08210 whole entry, looked up): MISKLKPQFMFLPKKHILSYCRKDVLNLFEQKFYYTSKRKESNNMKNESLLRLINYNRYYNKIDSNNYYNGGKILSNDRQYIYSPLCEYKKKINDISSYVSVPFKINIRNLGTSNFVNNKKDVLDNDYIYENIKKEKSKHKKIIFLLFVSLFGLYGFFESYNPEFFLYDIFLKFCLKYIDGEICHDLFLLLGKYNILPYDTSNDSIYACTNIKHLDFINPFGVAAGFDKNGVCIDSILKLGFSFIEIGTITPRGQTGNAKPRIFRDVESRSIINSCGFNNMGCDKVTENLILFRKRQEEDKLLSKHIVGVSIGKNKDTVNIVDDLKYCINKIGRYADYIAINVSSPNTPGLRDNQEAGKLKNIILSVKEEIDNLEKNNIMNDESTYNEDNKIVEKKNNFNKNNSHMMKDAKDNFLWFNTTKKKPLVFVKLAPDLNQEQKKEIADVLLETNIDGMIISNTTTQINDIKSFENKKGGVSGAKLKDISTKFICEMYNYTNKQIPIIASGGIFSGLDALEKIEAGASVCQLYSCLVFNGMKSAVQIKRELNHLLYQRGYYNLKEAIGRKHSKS

[15] = P. aeruginosa biofilm formation inhibitors, primary screen, strain PAO1, LB-PBS medium, absorbance 600 nm (AID 1176); further: test concentration not given here; conditions: P. aeruginosa PAO1 growth/biofilm, A600, 12 h; higher = more signal
[16] = S. cerevisiae RM11-1a growth modifiers, primary screen, strain RM11-1a, OD600, basal, 24 h (AID 1177); conditions: OD600, 24 h, higher = more signal, called active from +8 up or from −8 down;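 further: cultures grown under basal conditions with no added stressor; test concentration not given here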
[17] = E. coli acrAB mutant growth effects, primary screen, E. coli filamentation inducers, strain DRC39, OD650, 24 h (AID 1178); conditions: higher = more signal, called active from +8 up or from −8 down;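 further: growth measured as culture turbidity by optical density at 650 nm; test concentration not given here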
[18] = E. coli acrAB mutant growth effects, primary screen, E. coli filamentation inducers, strain DRC39, OD650, 48 h (AID 1179);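 further: screen aims at cell division blockers that make cells filament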; conditions: E. coli DRC39 delta-acrAB growth, higher = more signal, called active from +8 up or from −8 down
[19] = RPMI8226 myeloma cell viability, profiling panel, resazurin fluorescence, basal, 24 h, PK04 Diversity Set (AID 1180); conditions: higher = more signal;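 further: RPMI8826 multiple myeloma cell line at 5000 cells per well; test concentration not given here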
[20] = biological target: E3 ubiquitin-protein ligase XIAP (Homo sapiens) (UniProt P98170); test: XIAP binders, primary screen, biophysical, small-molecule microarray, fluorescence 635 nm (AID 1181); conditions: small-molecule microarray binding, higher = more signal;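 further: score merges 667 nm emission and signal to noise over triplicate slides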
Chain of E3 ubiquitin-protein ligase XIAP (Homo sapiens) (P98170 whole entry, looked up): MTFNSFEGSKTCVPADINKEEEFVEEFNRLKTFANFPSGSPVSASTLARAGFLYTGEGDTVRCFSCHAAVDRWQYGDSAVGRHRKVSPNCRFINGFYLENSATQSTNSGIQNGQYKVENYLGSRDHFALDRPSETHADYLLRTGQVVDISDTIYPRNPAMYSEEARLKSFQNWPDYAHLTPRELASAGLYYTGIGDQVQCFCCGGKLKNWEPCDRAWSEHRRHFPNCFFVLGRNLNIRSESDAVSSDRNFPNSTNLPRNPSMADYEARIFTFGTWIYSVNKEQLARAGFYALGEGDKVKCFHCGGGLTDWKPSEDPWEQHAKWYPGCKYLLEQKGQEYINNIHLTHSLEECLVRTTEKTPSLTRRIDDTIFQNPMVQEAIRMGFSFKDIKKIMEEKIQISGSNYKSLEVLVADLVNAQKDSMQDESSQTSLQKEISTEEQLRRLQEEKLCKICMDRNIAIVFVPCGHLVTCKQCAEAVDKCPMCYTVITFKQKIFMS

SMILES | z-score [1] | z-score [2] | z-score [3] | z-score [4] | z-score [5] | z-score [6] | z-score [7] | z-score [8] | z-score [9] | z-score [10] | z-score [11] | z-score [12] | z-score [13] | composite z-score [14] | z-score [15] | z-score [16] | z-score [17] | z-score [18] | z-score [19] | composite z-score [20]
CC(=O)NCCCC[C@@H]1NC(=O)[C@@H]2C[C@H](C(=O)NCCCCCCN)[C@H](c3cccc(OCCO)c3)N2C1=O | -0.182 | 0.691 | 0.268 | 0.213 | -0.413 | -1.26 | -0.0165 (inactive) | 0.648 | 0.0193 | -0.358 (inactive) | -0.55 | -0.652 (inactive) | -0.152 (inactive) | 0.23 (inactive) | -0.0617 (inactive) | -0.158 (inactive) | -0.0095 (inactive) | 0.211 (inactive) | -0.257 | 0.0896
C=CCNC(=O)[C@@H]1[C@H]2C(=O)O[C@H](c3ccccc3)[C@H](c3ccccc3)N2[C@H](c2ccc(O)cc2)[C@@]12C(=O)N(C(=O)OCCOC)c1ccc(C#CCCO)cc12 | 2.21 | 1.14 | 0.723 | -0.824 | 0.262 | -0.707 | 0.152 (inactive) | -0.15 | -0.839 | 0.292 (inactive) | 0.02 | -0.363 (inactive) | -1.12 (inactive) | -0.855 (inactive) | 0.249 (inactive) | 0.782 (inactive) | 0.37 (inactive) | 0.479 (inactive) | -0.299 | -0.0749
C=CCC(OC(C)=O)[C@@H]1[C@@H](N(Cc2ccc(-c3ccccc3)cc2)C(=O)c2ccc(C)cc2)c2cc(OCCCO)ccc2N1C(=O)Cc1ccc2ccccc2c1 (stereo not given in full) | 1.35 | 0.844 | 0.769 | 0.697 | 0.922 | 3.38 | 0.144 (inactive) | -0.0998 | 1.14 | 0.887 (inactive) | 1.03 | -0.516 (inactive) | 1.38 (inactive) | -1 (inactive) | 0.219 (inactive) | -1.72 (inactive) | 1.64 (inactive) | 1.93 (inactive) | 1.22 | -0.02
O=C1OCCC=C[C@H]2OC34C=CCN(c5ccc(Cl)cc5)C(=O)[C@H]3N(CCCCCCO)C(=O)[C@@H]4C12 (stereo not given in full) | 1.26 | -0.043 | 1.21 | 1.69 | -1.1 | 1 | 0.335 (inactive) | -0.0541 | 1.34 | 0.97 (inactive) | 0.546 | -0.247 (inactive) | 1.35 (inactive) | -0.477 (inactive) | -0.786 (inactive) | 0.311 (inactive) | 1.38 (inactive) | 1.74 (inactive) | 1.23 | -0.474
C#C[C@@H](CC)O[Si](C#CCCCC#N)(C(C)C)C(C)C | -0.533 | -0.87 | -0.168 | -3.16 | -0.501 | -0.626 | 0.117 (inactive) | -0.45 | -1.73 | -0.0413 (inactive) | -0.276 | -17.4 (active) | -0.651 (inactive) | -1.06 (inactive) | 0.113 (inactive) | -2.5 (inactive) | 0.0725 (inactive) | 0.173 (inactive) | -0.221 | -0.142
CN(C)CCCCNC(=O)[C@H]1C[C@H]2C(=O)N[C@@H](CCCC[N+](C)(C)C)C(=O)N2[C@H]1c1ccc(O)cc1 | -0.0568 | 0.29 | -0.172 | -0.178 | 0.733 | -0.445 | -0.763 (inactive) | -0.101 | -0.203 | 0.625 (inactive) | 0.351 | -0.0503 (inactive) | 1.4 (inactive) | -0.308 (inactive) | -1.16 (inactive) | -1.11 (inactive) | 0.494 (inactive) | 0.56 (inactive) | 0.643 | -0.0599
COc1ccc(C(=O)Nc2cccc(CN3C(=O)[C@]4(O[C@H](CCn5cc([C@H](O)c6ccccc6)nn5)[C@@H]([Si](C)(C)c5ccc(OC)cc5)[C@@H]4C)c4ccccc43)c2)cc1 | -1.17 | 0.408 | -2.1 | -3.03 | -2.99 | 2.27 | -0.386 (inactive) | -0.989 | -1.12 | -2.56 (inactive) | -2.58 | -1.18 (inactive) | -5.94 (inactive) | -0.512 (inactive) | 1.86 (inactive) | 0.99 (inactive) | -0.409 (inactive) | -0.389 (inactive) | -5.61 | 0.0589
O=C(NCCN1CCOCC1)[C@@H]1c2ccccc2C(=O)N(Cc2ccccc2)[C@H]1c1ccc(CO)cc1 | 0.178 | -0.323 | 0.225 | -0.593 | 0.137 | 2.07 | 0.422 (inactive) | -0.78 | -0.218 | 1.59 (inactive) | 1.15 | 0.476 (inactive) | 0.802 (inactive) | -0.547 (inactive) | -0.838 (inactive) | 0.496 (inactive) | 0.0077 (inactive) | 0.76 (inactive) | 0.822 | -0.0228
COc1ccc([Si](C)(C)[C@H]2[C@H](CC(=O)N3CCC[C@H]3CO)O[C@@]3(C(=O)N(Cc4ccc(N5CCC5=O)cc4)c4ccccc43)[C@@H]2C)cc1 | -0.428 | 0.303 | -0.784 | -2.65 | -3.76 | 1.26 | 0.198 (inactive) | -1.09 | 0.309 | -0.737 (inactive) | -1.39 | -0.942 (inactive) | -1.7 (inactive) | -5.46 (inactive) | 1 (inactive) | 0.194 (inactive) | -1.17 (inactive) | -1.29 (inactive) | -0.944 | -0.0339
